Publication PMC9911399, “Two distinct binding modes provide the RNA-binding protein RbFox with extraordinary sequence specificity”
Residue numbers refer to the chain shown, from its start. The full ranking holds about 16,000 sequences; the median of “ka relative to ugcaugu” is about 0.0091, and the highest 2% start at about 0.032. Many of the other results were omitted from the sample, so the highest values are more common in it than they were.

T1: RBFOX1 RRM (Homo sapiens, UniProt Q9NWB1 109-208)
T1 sequence: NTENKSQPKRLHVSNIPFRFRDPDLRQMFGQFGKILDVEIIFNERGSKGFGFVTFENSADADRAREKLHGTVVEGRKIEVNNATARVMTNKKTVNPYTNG

B1: AUAGGCC (DNA:RNA)
RNA: GGGAGACCGGAAUUCAGAUUGUCCAUAGGCCUUAAAUCCCGUCGUAGCCACCA
DNA 1: CAATCTGAATTCCGGTCTCCC
DNA 2: TGGTGGCTACGACGGGATT
B2: CCAGAGA (DNA:RNA)
RNA: B1 RNA with A25C, U26C, G29A, C30G, C31A
DNA 1: CAATCTGAATTCCGGTCTCCC
DNA 2: TGGTGGCTACGACGGGATT
B3: CUCCCAU (DNA:RNA)
RNA: B1 RNA with A25C, A27C, G28C, G29C, C30A, C31U
DNA 1: CAATCTGAATTCCGGTCTCCC
DNA 2: TGGTGGCTACGACGGGATT
B4: UUUCACC (DNA:RNA)
RNA: B1 RNA with A25U, A27U, G28C, G29A
DNA 1: CAATCTGAATTCCGGTCTCCC
DNA 2: TGGTGGCTACGACGGGATT
B5: GUAAUGA (DNA:RNA)
RNA: B1 RNA with A25G, G28A, G29U, C30G, C31A
DNA 1: CAATCTGAATTCCGGTCTCCC
DNA 2: TGGTGGCTACGACGGGATT
B6: GAAAUGA (DNA:RNA)
RNA: B1 RNA with A25G, U26A, G28A, G29U, C30G, C31A
DNA 1: CAATCTGAATTCCGGTCTCCC
DNA 2: TGGTGGCTACGACGGGATT
B7: GGAAUGA (DNA:RNA)
RNA: B1 RNA with A25G, U26G, G28A, G29U, C30G, C31A
DNA 1: CAATCTGAATTCCGGTCTCCC
DNA 2: TGGTGGCTACGACGGGATT
B8: CGGAUGA (DNA:RNA)
RNA: GGGAGACCGGAAUUCAGAUUGUCCCGGAUGAUUAAAUCCCGUCGUAGCCACCA
DNA 1: CAATCTGAATTCCGGTCTCCC
DNA 2: TGGTGGCTACGACGGGATT
B9: GGGAUGA (DNA:RNA)
RNA: B8 RNA with C25G
DNA 1: CAATCTGAATTCCGGTCTCCC
DNA 2: TGGTGGCTACGACGGGATT
B10: GGAUGAA (DNA:RNA)
RNA: B1 RNA with A25G, U26G, G28U, C30A, C31A
DNA 1: CAATCTGAATTCCGGTCTCCC
DNA 2: TGGTGGCTACGACGGGATT
B11: UCACGAG (DNA:RNA)
RNA: B1 RNA with A25U, U26C, G28C, C30A, C31G
DNA 1: CAATCTGAATTCCGGTCTCCC
DNA 2: TGGTGGCTACGACGGGATT
B12: GCGUGGA (DNA:RNA)
RNA: B8 RNA with C25G, G26C, A28U, U29G
DNA 1: CAATCTGAATTCCGGTCTCCC
DNA 2: TGGTGGCTACGACGGGATT
B13: GGAAGUG (DNA:RNA)
RNA: B1 RNA with A25G, U26G, G28A, C30U, C31G
DNA 1: CAATCTGAATTCCGGTCTCCC
DNA 2: TGGTGGCTACGACGGGATT
B14: UGGCACG (DNA:RNA)
RNA: B8 RNA with C25U, A28C, U29A, G30C, A31G
DNA 1: CAATCTGAATTCCGGTCTCCC
DNA 2: TGGTGGCTACGACGGGATT
B15: GGGCACC (DNA:RNA)
RNA: B1 RNA with A25G, U26G, A27G, G28C, G29A
DNA 1: CAATCTGAATTCCGGTCTCCC
DNA 2: TGGTGGCTACGACGGGATT
B16: UGGCACC (DNA:RNA)
RNA: B1 RNA with A25U, U26G, A27G, G28C, G29A
DNA 1: CAATCTGAATTCCGGTCTCCC
DNA 2: TGGTGGCTACGACGGGATT
B17: UGGCAGA (DNA:RNA)
RNA: B8 RNA with C25U, A28C, U29A
DNA 1: CAATCTGAATTCCGGTCTCCC
DNA 2: TGGTGGCTACGACGGGATT
B18: AGGCACC (DNA:RNA)
RNA: B1 RNA with U26G, A27G, G28C, G29A
DNA 1: CAATCTGAATTCCGGTCTCCC
DNA 2: TGGTGGCTACGACGGGATT
B19: AGGCACG (DNA:RNA)
RNA: B1 RNA with U26G, A27G, G28C, G29A, C31G
DNA 1: CAATCTGAATTCCGGTCTCCC
DNA 2: TGGTGGCTACGACGGGATT
B20: ACCACGU (DNA:RNA)
RNA: B8 RNA with C25A, G26C, G27C, U29C, A31U
DNA 1: CAATCTGAATTCCGGTCTCCC
DNA 2: TGGTGGCTACGACGGGATT
B21: AGCCACG (DNA:RNA)
RNA: B1 RNA with U26G, A27C, G28C, G29A, C31G
DNA 1: CAATCTGAATTCCGGTCTCCC
DNA 2: TGGTGGCTACGACGGGATT
B22: GGGCACG (DNA:RNA)
RNA: B8 RNA with C25G, A28C, U29A, G30C, A31G
DNA 1: CAATCTGAATTCCGGTCTCCC
DNA 2: TGGTGGCTACGACGGGATT
B23: GGGGCAC (DNA:RNA)
RNA: B1 RNA with A25G, U26G, A27G, G29C, C30A
DNA 1: CAATCTGAATTCCGGTCTCCC
DNA 2: TGGTGGCTACGACGGGATT
B24: ACGUCGU (DNA:RNA)
RNA: B8 RNA with C25A, G26C, A28U, U29C, A31U
DNA 1: CAATCTGAATTCCGGTCTCCC
DNA 2: TGGTGGCTACGACGGGATT
B25: GGCACGU (DNA:RNA)
RNA: B8 RNA with C25G, G27C, U29C, A31U
DNA 1: CAATCTGAATTCCGGTCTCCC
DNA 2: TGGTGGCTACGACGGGATT
B26: UCUCUCC (DNA:RNA)
RNA: B1 RNA with A25U, U26C, A27U, G28C, G29U
DNA 1: CAATCTGAATTCCGGTCTCCC
DNA 2: TGGTGGCTACGACGGGATT
B27: GACACAG (DNA:RNA)
RNA: B8 RNA with C25G, G26A, G27C, U29C, G30A, A31G
DNA 1: CAATCTGAATTCCGGTCTCCC
DNA 2: TGGTGGCTACGACGGGATT
B28: UCUUGGG (DNA:RNA)
RNA: B1 RNA with A25U, U26C, A27U, G28U, C30G, C31G
DNA 1: CAATCTGAATTCCGGTCTCCC
DNA 2: TGGTGGCTACGACGGGATT
B29: UCCGCCC (DNA:RNA)
RNA: B1 RNA with A25U, U26C, A27C, G29C
DNA 1: CAATCTGAATTCCGGTCTCCC
DNA 2: TGGTGGCTACGACGGGATT
B30: CCGCAGG (DNA:RNA)
RNA: B8 RNA with G26C, A28C, U29A, A31G
DNA 1: CAATCTGAATTCCGGTCTCCC
DNA 2: TGGTGGCTACGACGGGATT
B31: UGCUACU (DNA:RNA)
RNA: B1 RNA with A25U, U26G, A27C, G28U, G29A, C31U
DNA 1: CAATCTGAATTCCGGTCTCCC
DNA 2: TGGTGGCTACGACGGGATT

Biological target: T1, RBFOX1 RRM
Experiment: EMSA; HiTS-Eq, 1 nM pool, 10 min; buffer printed only for the single-RNA assays: 10 mM Tris pH 7.5, 150 mM NaCl, 3.4 mM EDTA, 0.001% NP-40, 30 C
Conditions: tags: His6 N-terminal (pET28a); label: 5' 32P
How it was run: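 Purified wild-type or mutant RbFox RRM at increasing concentrations was equilibrated with 1 nM of 5′-radiolabelled RNA carrying 7 randomized nucleotides for 10 min in 50 µL. Unbound RNA was separated by 8% native PAGE and sequenced. Relative association constants came from read-count changes of each RNA species compared with the control reaction, normalised to the cognate motif.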

Binder	binding signal
B1	0.0113 KA relative to UGCAUGU
B2	0.0103 KA relative to UGCAUGU
B3	0.00325 KA relative to UGCAUGU
B4	0.00771 KA relative to UGCAUGU
B5	0.0136 KA relative to UGCAUGU
B6	0.0134 KA relative to UGCAUGU
B7	0.0487 KA relative to UGCAUGU
B8	0.0221 KA relative to UGCAUGU
B9	0.0379 KA relative to UGCAUGU
B10	0.0174 KA relative to UGCAUGU
B11	0.0108 KA relative to UGCAUGU
B12	0.0179 KA relative to UGCAUGU
B13	0.0211 KA relative to UGCAUGU
B14	0.0541 KA relative to UGCAUGU
B15	0.0223 KA relative to UGCAUGU
B16	0.0134 KA relative to UGCAUGU

Binder	binding signal
B17	0.0265 KA relative to UGCAUGU
B18	0.00933 KA relative to UGCAUGU
B19	0.0414 KA relative to UGCAUGU
B20	0.00412 KA relative to UGCAUGU
B21	0.00567 KA relative to UGCAUGU
B22	0.0317 KA relative to UGCAUGU
B23	0.0252 KA relative to UGCAUGU
B24	0.00803 KA relative to UGCAUGU
B25	0.0321 KA relative to UGCAUGU
B26	0.00975 KA relative to UGCAUGU
B27	0.00906 KA relative to UGCAUGU
B28	0.00663 KA relative to UGCAUGU
B29	0.00894 KA relative to UGCAUGU
B30	0.0108 KA relative to UGCAUGU
B31	0.0158 KA relative to UGCAUGU
